PubChem BioAssay AID504327 (National Center for Advancing Translational Sciences (NCATS), 2011)
Values joined by “and” are separate entries in the source; they are usually repeats but may differ in a detail not shown here. Equal values may be shown once. About 820 (0.21%) of roughly 390,000 compounds were called active. Roughly 3% stayed inconclusive and do not appear here. Calls follow the shape of the dose curve; as a rule, active = well fitted inhibition curve with a large enough effect; inconclusive = small, poorly fitted or top-dose-only effect, or another doubt; inactive = no such curve, though single readings can be large or run the other way. The sample as a whole holds a higher share of actives than the screen did. Where a structure was tested more than once in an assay, its records may differ in their call.

The compounds below were run against Histone acetyltransferase KAT2A (Homo sapiens) (UniProt Q92830) (assay: qHTS Assay for Inhibitors of GCN5L2). Conditions: GCN5L2 HAT assay, ThioGlo1 CoA-SH fluorescence; series mostly up to 58.9 µM; activity change, negative = inhibition: at the top concentration.
Sequence of Histone acetyltransferase KAT2A (Homo sapiens) (Q92830 whole entry, looked up): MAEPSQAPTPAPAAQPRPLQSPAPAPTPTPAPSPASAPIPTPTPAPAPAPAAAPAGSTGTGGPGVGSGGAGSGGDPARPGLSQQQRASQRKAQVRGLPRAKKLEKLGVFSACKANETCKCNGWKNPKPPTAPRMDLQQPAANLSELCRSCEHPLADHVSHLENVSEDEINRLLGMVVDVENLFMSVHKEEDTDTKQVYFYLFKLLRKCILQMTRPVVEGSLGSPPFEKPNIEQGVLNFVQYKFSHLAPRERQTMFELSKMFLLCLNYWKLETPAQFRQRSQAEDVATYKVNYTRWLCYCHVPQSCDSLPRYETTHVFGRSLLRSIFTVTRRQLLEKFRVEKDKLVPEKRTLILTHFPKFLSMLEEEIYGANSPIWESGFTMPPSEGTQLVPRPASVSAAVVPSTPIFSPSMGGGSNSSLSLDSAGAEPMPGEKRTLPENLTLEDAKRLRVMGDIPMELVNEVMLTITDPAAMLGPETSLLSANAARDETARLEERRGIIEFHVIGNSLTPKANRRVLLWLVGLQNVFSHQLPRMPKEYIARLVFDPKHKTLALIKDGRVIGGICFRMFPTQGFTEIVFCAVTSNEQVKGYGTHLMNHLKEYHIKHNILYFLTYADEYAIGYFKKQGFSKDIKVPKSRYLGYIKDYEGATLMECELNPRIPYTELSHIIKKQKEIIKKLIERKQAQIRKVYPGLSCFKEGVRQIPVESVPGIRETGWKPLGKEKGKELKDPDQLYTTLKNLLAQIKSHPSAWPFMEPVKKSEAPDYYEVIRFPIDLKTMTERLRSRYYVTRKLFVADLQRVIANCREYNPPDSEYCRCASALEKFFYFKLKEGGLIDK
Description: Histone acetyltransferase (HAT) enzymes transfer a […] group from acetyl-coenzyme A to the epsilon-amino group of conserved lysine residues of N-terminal histone tails. Acetylation results in charge neutralization of this positively charged amino acid, decreasing interactions with the […] backbone and making the DNA more accessible for transcription. HATs have been recognized as an emerging drug target for treatment of cancer, diabetes, asthma, chronic obstructive pulmonary disease, cardiac disease, and viral infection. Protein identified with HAT activity include the […] like 2 (GCN5L2, a.ka. Histone acetyltransferase KAT2A) which acetylates histone H3 at Lys9, 14, 18, 13, and to lesser extent histones H4 and H2B. This activates transcription of the gene by modulating chromatin structure and installing the acetyllysine recognition mark for bromodomain-containing coactivator proteins.
A quantitative high throughput screen was developed to identify small molecule inhibitors. The assay is based on the principle that it measures formation of reduced CoA with the pro-fluorescent maleimide derivative ThioGlo1 that becomes fluorescent upon reaction with the free thiol of CoA.
A large number of artifacts are expected in this primary screen, compounded by the assay format (fluorescent artifacts) and by the high top concentration tested for each substance. This BioAssay data deposition should be used with caution, and counterscreen and secondary assay validation is essential since very few actives from the primary screen are expected to be true inhibitors of GCN5L2.
[2] Yasgar, et al. Compound Management for Quantitative High-Throughput Screening. JALA. 2008 Apr;13(2):79-89.
[3] Inglese, et al. Quantitative high-throughput screening: a titration-based approach that efficiently identifies biological activities in large chemical libraries. Proc Natl Acad Sci. 1;103(31):11473-8. 2006. PMID: 16864780
NIH Molecular Libraries Probe Production Network [MLPCN]
NIH Chemical Genomics Center [NCGC]
Structural Genomics Consortium (SGC)
To each well of a 1,536w plate, 3ul of GCN5L2 (final concentration 20nM, in 50mM HEPES, 0.1mM EDTA (pH 7.5), 0.01% Tween-20 buffer) are added using a Kalypsys dispenser. Only buffer is added to some wells as a control. A Kalypsys pin-tool transferred 23nl of library compound solution in DMSO to each well, as well as the control inhibit garcinol. . Following a 15 min incubation of enzyme with compounds at room temperature, 1ul mixture of ThioGlo1 (50uM final), H3(1-25) peptide (75uM final), and Acetyl-CoA (70uM final) is added. Plates are read immediately on the ViewLux (PerkinElmer) (Ex340nm/Em540nm) for a 0 min read, incubated for 20 min at room temperature, and read again on the ViewLux with the same settings. The initial read was carried out to identify compounds that are potentially fluorescent.
% is scaled to controls: 0 for no effect and ±100 for the full control effect; potency is read from the fitted curve at half-maximal effect.

| SMILES | Potency | activity change, negative = inhibition |
| --- | --- | --- |
| COc1ccccc1-c1[se]c2ccccc2c1I | – | -12.9% (inactive) |
| COC(=O)N1C(c2ccccc2)C1c1ccccc1 (stereo not given) | – | 0.274% (inactive) |
| c1ccc(N2CC[C@@]3(CCCNC3)C2)nc1 | – | 7.24% (inactive) |
| CCN(CC)c1nc(C)cc(OP(=S)(OC)OC)n1 | – | -9.1% (inactive) |
| CN(C)C[C@H]1CCCC[C@]1(O)c1cccc(O)c1 | – | -5.12% (inactive) |
| CC(C)(c1ccc(OC[C@@H]2CO2)cc1)c1ccc(OC[C@H]2CO2)cc1 | – | -15.6% (inactive) |
| Cc1cccc2c(CCN)c[nH]c12 | – | -2.68% (inactive) |
| CC(C)C(N)C(=O)OCCOCn1cnc2c(=O)[nH]c(N)nc21 (stereo not given) | – | -17% (inactive) |
| CN(C)[C@@H]1C(=O)C(C(N)=O)=C(O)[C@@]2(O)C(=O)C3=C(O)c4c(O)cccc4[C@@](C)(O)C3CC12 (stereo not given in full) | – | 3.36% (inactive) |
| CCCCCCCCCCCCCC(=O)O[C@@H]1[C@@H](C)[C@@]2(O)[C@@H](C=C(CO)C[C@]3(O)C(=O)C(C)=C[C@@H]23)[C@@H]2C(C)(C)[C@]12OC(C)=O | – | 2.06% (inactive) |
| CC(=O)Oc1ccccc1C(=O)Nc1ncc([N+](=O)[O-])s1 | – | -3.77% (inactive) |
| N#Cc1c(Cl)c(Cl)c(Cl)c(C#N)c1Cl | – | -13.8% (inactive) |
| N#Cc1cc(Br)c(O)c(Br)c1 | – | -21.5% (inactive) |
| CC[C@@H]1CN2CC[C@@H]1C[C@H]2[C@H](O)c1ccnc2ccc(OC)cc12 | – | -9.14% (inactive) |
| CN1CCCC(=C(c2cccs2)c2cccs2)C1 | – | -2.25% (inactive) |
| CC(=O)[O][Sn]([c]1ccccc1)([c]1ccccc1)[c]1ccccc1 | 4.47 µM (active) | – |
| C=CCN1CCC2(C)c3cc(O)ccc3CC1[C@@H]2C (stereo not given in full) | – | -21.9% (inactive) |
| COc1ccc2c3c1O[C@H]1C[C@@H](O)C=C[C@@]31CCN(C)C2 | inactive | – |
| CO[C@@H]1C[C@@H](C[C@H]2CC[C@H](C)[C@@H]([C@@H](C)C(=O)O)O2)O[C@]2(O[C@](C)([C@H]3CC[C@@](C)(C4OC([C@H]5O[C@@](O)(CO)[C@H](C)C[C@@H]5C)C[C@@H]4C)O3)C[C@H]2C)[C@@H]1C (stereo not given in full) | – | -5.57% (inactive) |
| COc1ccc2c3c1OC1CC(O)C=C[C@@]31CCN(C)C2 (stereo not given in full) | – | -3.98% (inactive) |
| CNCC[C@H](Oc1ccc(C(F)(F)F)cc1)c1ccccc1 | inactive and 8.91 µM (active) | – |
| C[C@@H]1C[C@H]2CC[C@H](O2)[C@H](C)C(=O)O[C@@H](C)C[C@@H]2CC[C@@H](O2)[C@@H](C)C(=O)O[C@H](C)C[C@H]2CC[C@H](O2)[C@H](C)C(=O)O[C@@H](C)C[C@@H]2CC[C@@H](O2)[C@@H](C)C(=O)O1 | – | 41.3% (inactive) |
| O=C1CCc2cccc3c2N1CC3 | – | 7.32% (inactive) |

| SMILES | Potency | activity change, negative = inhibition |
| --- | --- | --- |
| Nc1ccc(-c2ccc(N)c(N)c2)cc1N | – | -7.25% (inactive) |
| CCCCC/C=C\C/C=C\C/C=C\C=C\[C@H](CCCC(=O)O)OO | – | 9.21% (inactive) |
| Cc1cccc2c3c(ccc12)C1=C(C(=O)C3=O)C(C)CO1 (stereo not given) | 31.6 µM (active) | – |
| C[C@H]1C/C=C/[C@@H]2[C@@H]3O[C@]3(C)[C@@H](C)[C@H]3[C@H](Cc4ccccc4)NC(=O)[C@]32OC(=O)O/C=C/[C@](C)(O)C1=O | – | 3.33% (inactive) |
| N#CC(C#N)=Cc1cc(O)c(O)c([N+](=O)[O-])c1 | inactive | – |
| CCCCC/C=C\C/C=C\C/C=C\C/C=C\CCCCCC(=O)NCCO | inactive | – |
| COc1ccc2[nH]cc(CCNCc3ccc(Br)cc3)c2c1 | – | 1.22% (inactive) |
| CCOc1ccc(S(=O)(=O)NCc2ccc3c(c2)OCO3)cc1C | – | -4.01% (inactive) |
| CCC(C)C(=O)O[C@@H]1C[C@@]2(C)C(c3ccoc3)OC(=O)CC23OC2(C)O[C@@]14[C@@]1(C)C(CC(=O)OC)C5(C)CC1(O)C(O)(C5OC(=O)C1(C)OC1C)C(OC(C)=O)[C@@]34O2 (stereo not given in full) | – | -8.65% (inactive) |
| CCCCCCCCCCCCN=C(N)N | – | 0.337% (inactive) |
| CCCN(C/C=C/I)C1CCc2ccc(O)cc2C1 (stereo not given) | – | -0.627% (inactive) |
| NCCc1c[nH]c2ccc(O)cc12 | inactive and 11.2 µM (active) | – |
| COC([CH2][Hg])CNC(=O)c1ccccc1OCC(=O)O (stereo not given) | 0.891 µM (active) | – |
| CC(C)=CCC[C@]1(C)[C@@H](CC=C(C)C)C[C@@]2(CC=C(C)C)C(=O)[C@]1(C(=O)C(C)C)C(=O)C(CC=C(C)C)=C2O | 28.2 µM (active) | – |
| CC(C)(O)c1[se]c2ccccc2c1I | – | -12% [at 88.6 µM] (inactive) |
| CC(C)(Cc1c[nH]c2ccc(Cl)cc12)NCCOc1ccccc1OCC1CC1 | inactive | – |
| C[C@]12O[C@H](C[C@@]1(O)C(=O)O)n1c3ccccc3c3c4c(c5c6ccccc6n2c5c31)CNC4=O | – | 37.3% (inactive) |
| CC(=O)c1c(O)c(C)c(O)c(Cc2c(O)c3c(c(C(=O)/C=C\c4ccccc4)c2O)OC(C)(C)C=C3)c1O | 35.5 µM (active) | – |
| CC(=O)c1c(O)c(C)c(O)c(Cc2c(O)c3c(c(C(=O)/C=C/c4ccccc4)c2O)OC(C)(C)C=C3)c1O | inactive and 11.2 µM (active) | – |
| CN[C@@H]1C[C@H]2O[C@@](C)([C@@H]1OC)n1c3ccccc3c3c4c(c5c6ccccc6n2c5c31)C(=O)NC4 | – | 4.47% [at 12.7 µM] (inactive) |
| C[C@]12CC[C@@H]3c4ccc(O)cc4C[C@@H](CCCCCCCCCS(=O)CCCC(F)(F)C(F)(F)F)C3[C@@H]1CC[C@@H]2O (stereo not given in full) | – | 34.1% (inactive) |
| COc1ccc(N2C(=O)/C(=C/c3ccco3)C(=O)NC2=S)cc1 | 17.8 µM (active) | – |
